Test results: PubChem BioAssay AID1851 (National Center for Advancing Translational Sciences (NCATS), 2009)
In all, about 16,000 compounds went through this assay and about 5,100 (32%) were called active. Another 25% or so got no clear call; they are omitted. Calls follow the shape of the dose curve; as a rule, active = well fitted curve in the direction sought with a large enough effect; inconclusive = small, poorly fitted or top-dose-only effect, or effect the other way; inactive = no such curve, though single readings can be large or run the other way. The list shows a part of the results.

target: Cytochrome P450 3A4 (Homo sapiens) (UniProt P08684); assay: Cytochrome panel assay with activity outcomes; settings: recombinant CYP, pro-luciferin dealkylation, luminescence, p450-cyp3a4; series mostly up to 57.1 µM; activity, negative = inhibition: at the top concentration
% is scaled to controls: 0 for no effect and ±100 for the full control effect.

Sequence of Cytochrome P450 3A4 (Homo sapiens) (P08684 whole entry, looked up): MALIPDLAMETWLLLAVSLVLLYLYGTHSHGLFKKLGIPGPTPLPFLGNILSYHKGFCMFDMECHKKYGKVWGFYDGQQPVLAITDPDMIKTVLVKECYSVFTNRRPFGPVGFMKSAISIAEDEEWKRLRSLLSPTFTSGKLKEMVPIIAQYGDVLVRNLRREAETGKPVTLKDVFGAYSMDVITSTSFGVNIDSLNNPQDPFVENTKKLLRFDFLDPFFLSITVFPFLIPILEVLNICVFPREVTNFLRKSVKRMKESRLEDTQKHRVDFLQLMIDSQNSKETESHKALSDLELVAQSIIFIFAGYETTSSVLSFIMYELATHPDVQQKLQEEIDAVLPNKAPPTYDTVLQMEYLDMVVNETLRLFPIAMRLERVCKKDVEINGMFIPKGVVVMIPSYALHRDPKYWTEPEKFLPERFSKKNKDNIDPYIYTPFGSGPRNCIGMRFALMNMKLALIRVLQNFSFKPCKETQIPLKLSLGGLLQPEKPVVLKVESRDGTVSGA

activity, negative = inhibition, inactive:
COc1ccc(C(=O)N/N=C(\C)Cn2nc([N+](=O)[O-])cc2C)cc1 -3.05% [at 2.29 µM]
CC(=O)Nc1nc(NC(C)=O)c2[nH]c(CO)nc2n1 -3.45% [at 11.4 µM]
Cc1ccc(NC(=O)CCC(=O)NNC(=O)c2ccco2)cc1C -4.43% [at 2.29 µM]
Cc1ccc(Sc2cc(Cl)nc(N)n2)cc1 -5.02%
Cc1ccc(-n2ccnc2SCC(=O)N(CC(C)C)C2CCS(=O)(=O)C2)c(C)c1 (stereo not drawn) -16.9% [at 2.29 µM]
COCC(=O)N(C)c1nnc(-c2ccc([N+](=O)[O-])cc2)s1 -5.26% [at 2.29 µM]
CN(C)S(=O)(=O)c1ccc(NC(=O)COC(=O)c2ccccn2)cc1 -17.6%
COc1ccccc1Cn1c(=S)[nH]c2cc(C(=O)N3CCN(C)CC3)ccc2c1=O 12.8%
N#CCCn1c(=O)cnc2cnc(OCc3ccccc3)nc21 -26.2%
Cn1c(=O)c2c(ncn2CN2CCN(Cn3cnc4c3c(=O)n(C)c(=O)n4C)CC2)n(C)c1=O 3.42% [at 11.4 µM]
O=C(O)Cc1ccc(O)c(O)c1 -3.58%
Cn1nnnc1SCc1ccccc1[N+](=O)[O-] 3.46% [at 2.29 µM]
CCCCCCCCCCCCCCC/C=C\[C@H](O)[C@@H](NC(=O)CCCCCCCCCCCCC)OC (tested in a mixture with another compound) 15.6%
O=C(O)C12CC3(C(=O)O)CC(C(=O)O)(CC(C(=O)O)(C1)C3=O)C2=O -8.55% [at 11.4 µM]
Nc1nc(-c2cccc([N+](=O)[O-])c2)cc(-c2cc(-c3cccc([N+](=O)[O-])c3)nc(N)n2)n1 -1.01% [at 11.4 µM]
OC(CCCN1CCCCC1)(c1ccccc1)c1ccccc1 -25.9% [at 25.6 µM]
CCN1C(=O)[C@H]2[C@H]3[C@H](O)[C@H](O)C/C(=N/OC[C@@H](O)[C@H]4O[C@H]5OC(C)(C)O[C@H]5[C@@H]4O)[C@@H]3CC[C@@H]2C1=O -16.2% [at 11.4 µM]
Cc1ccc(N=CC2=C(O)CC(c3ccco3)CC2=O)cc1 (stereo not drawn) -9.52%
CCCc1nnc(SCC(=O)N2C(C)CCCC2C)n1CCCOC (stereo not drawn) 8.82% [at 2.29 µM]
Cc1ccc(C)n1C(Cc1ccccc1)C(=O)O (stereo not drawn) -6.07%
CN1CCc2c(cc(O)c(O)c2Cl)[C@H](c2cccc(Cl)c2)C1 19.4%
C[C@@](N)(C(=O)O)c1ccc(S(=O)(=O)O)cc1 -3.33%
NCCSCCC(=O)O -1.66% [at 11.4 µM]
O=[N+]([O-])c1ccccc1N=Nc1c(O)[nH]c2ccc(S(=O)(=O)O)cc12 -6.01% [at 11.4 µM]
Clc1ccc(COc2ccccn2)cc1Cl -7.19% [at 2.29 µM]
O=C(Nc1ccccc1N1CCOCC1)c1ccccc1[N+](=O)[O-] 14.2%
CC(C)OC(=O)C(C#N)c1nc2ccccc2nc1N1CCN(Cc2ccccc2)CC1 (stereo not drawn) 11%
O=S(=O)(O)c1cc(O)c2c(O)c(N=Nc3cccc4ccccc34)c(S(=O)(=O)O)cc2c1 -11.8% [at 11.4 µM]
NCCNC(=S)S -20.2% [at 11.4 µM]
CN[C@@H]1NC(=O)c2ccccc2N1Cc1ccc(F)cc1 -12.4% [at 11.4 µM]
COc1cccc(-c2[nH]nc3c2C(c2ccc(C)o2)C(C#N)=C(N)O3)c1 (stereo not drawn) -27.5% [at 2.29 µM]
CC(=O)N(CC(O)CN(C(C)=O)c1c(I)c(C(=O)NC[C@@H](O)CO)c(I)c(C(=O)NC[C@@H](O)CO)c1I)c1c(I)c(C(=O)NC[C@@H](O)CO)c(I)c(C(=O)NC[C@@H](O)CO)c1I 3.05% [at 25.6 µM]
Cc1cc(N)c2cc(NC(=O)Nc3ccc4nc(C)cc(N)c4c3)ccc2n1 -7.21% [at 11.4 µM]
C#CCSc1nncn1C(=O)/C=C/c1ccccc1 -0.406% [at 2.29 µM]
Cc1ccc(NC(=O)c2cc(NC(=O)CCC(=O)O)ccc2N2CCCCC2)cc1 8.65%
FC(F)(F)c1cc(-c2ccco2)nc(NCCc2ccccc2)n1 0.414% [at 2.29 µM]
CN(C)C(=O)c1ccc(-n2nc(C(F)(F)F)c3c2CCCC3)cc1 5.72% [at 2.29 µM]
CCN(CC)C(=O)CSc1nnc(C2CCCCC2)o1 -27.4%
O=C(Nc1ccc(Cl)cc1)OCc1cc(-c2ccccc2)on1 -7.05%
Cc1cc(NC(=O)c2c([N+](=O)[O-])c(C)nn2C)no1 -9.64%
COc1ccc2c(c1)CCC1[C@@H]2CCC2(C)[C@@H](NCCCCCCN3C(=O)C=CC3=O)CC[C@@H]12 (stereo partly drawn) 3.28%
C[C@]12CC[C@H]3c4ccc(OC[C@H]5CO5)cc4CC[C@H]3[C@H]1CC[C@@H]2O 11.8% [at 11.4 µM]
CCN(CC)c1cc(C)c2cc(NC(=O)CNC(C)=O)ccc2n1 -3.72% [at 11.4 µM]
COC(=O)N1CCC2(CC1)CN(C(=O)Nc1cccc(C#N)c1)C2 13.1%
Cc1noc(C)c1-c1nc(N2CCN(C)CC2)c2ccccc2n1 -26.4%
CC(=O)N1CCC2(CCN(Cc3ccncc3)CC2)CC1 -26.1%
O=C1CS/C(=C\[N+](=O)[O-])N1c1ccc(OC(F)(F)F)cc1 -23.8%
Cc1ccc2nc(-c3ccc(NC(=O)Cc4cccs4)cc3)[nH]c2c1 -7.46% [at 2.29 µM]

AC50, active:
CC1=C(C(=O)Nc2ccccc2F)C(c2ccsc2)C2=C(CC(c3ccccc3)CC2=O)N1 (stereo not drawn) 3.55 µM
CS(=O)(=O)N1CCN(c2ccccc2NC(=O)c2ccc(Br)o2)CC1 15.8 µM
O=C(c1cc(C(F)(F)F)cc(C(F)(F)F)c1)N1CCC2(CCCN(Cc3nccs3)C2)CC1 20 µM
CN(Cc1ccco1)c1ncncc1-c1cccc(C#N)c1 7.94 µM
COc1ccc(CCNc2nc(-c3cccnc3)cs2)cc1OC 3.16 µM
O=C1NCCN1Cc1ccccc1F 15.8 µM
O=C(NCC1CCCO1)C1c2ccccc2C(=O)N1Cc1ccc2c(c1)OCO2 (stereo not drawn) 1.41 µM
O=C(CSc1nc2ccccc2c(=O)n1CCCC(=O)N1CCCC1)NCc1ccco1 6.31 µM
C[C@@]12C[C@H](O)[C@@H]3[C@H](CCC4=CC(=O)CC[C@]43C)[C@H]1CC[C@@H]2c1csc(N)n1 2.51 µM
Clc1ccccc1-c1nccc(NCCN2CCOCC2)n1 15.8 µM
c1ccc2c(-c3c[nH]c4ccccc34)c3ccccc3nc2c1 8.91 µM
CCc1cccc(C)c1NC(=O)CSc1nc2ccc(N3C(=O)c4ccccc4C3=O)cc2s1 4.47 µM
Cc1ccc(S(=O)(=O)Oc2ccc(C3C4=C(CCCC4=O)OC4=C3C(=O)CCC4)cc2)cc1 6.31 µM
O=C(Nc1cccc2ccccc12)/C(=C/c1ccc([N+](=O)[O-])cc1)NC(=O)c1ccccc1 1.12 µM
CCc1nnc(NS(=O)(=O)c2ccc(N=Cc3c(C)[nH]n(-c4ccc(C)cc4)c3=O)cc2)s1 22.4 µM
CNc1ncnc2ccc(-c3ccccc3CN(C)C)cc12 7.94 µM
Cc1ccc(NS(=O)(=O)c2ccccc2Cl)c2c1CC(C)(C)O2 0.708 µM
c1cc(CSSCc2ccncc2)ccn1 2.51 µM
Nc1[nH]n2c(=O)c3c(nc2c1N=Nc1ccccc1)CCCC3 5.01 µM
CCOCCCN1C(=O)CN(C2CCCCC2)C(=O)C1c1ccc(OCC)c(OC)c1 (stereo not drawn) 12.6 µM
NNC(=O)Cc1cccnc1 3.16 µM
COc1ccccc1CNc1ccnc(-c2ccoc2)n1 2.51 µM
COc1cc(OC)c(C2C(C(=O)Nc3ccc(C)cc3C)=C(C)Nc3ncnn32)cc1OC (stereo not drawn) 8.91 µM
Cc1cccc(CNc2nc(-c3ccccc3CN(C)C)nc3ccccc23)c1 10 µM
COc1cc2c(cc1OC)CN(C(=S)Nc1ccccc1)CC2 12.6 µM
Clc1cccc(CSc2nnc(-c3sccc3-n3cccc3)o2)c1 8.91 µM
CCOC(=O)C1=C(c2ccccc2)N=c2s/c(=C\c3ccc(O)cc3)c(=O)n2C1c1cccs1 (stereo not drawn) 3.55 µM
CN1CCN(c2ncnc3ccc(-c4ccc5c(c4)OCO5)cc23)CC1 7.94 µM
Cc1cc2cc3c(C)cc(=O)oc3c(C)c2o1 3.98 µM
Nc1nonc1-n1nncc1-c1ccccc1 15.8 µM
C=CCNC(=O)/C(=C\c1ccc2c(c1)OCO2)NC(=O)c1ccc(Br)cc1 0.447 µM
N#Cc1c(NC(=O)C2CC(c3ccccc3Cl)=NO2)sc2c1CCC2 (stereo not drawn) 5.01 µM
CCN(C(=O)c1cnc(N2CCN(c3ncccn3)CC2)c2ccccc12)c1cccc(Cl)c1 6.31 µM
O=C(c1cc(-c2ccncc2)nc2ccccc12)N1CCN(c2ccc(N3CCOCC3)nn2)CC1 1.58 µM
Cc1ccccc1-n1cnc2cc(NCc3cccs3)ccc21 5.01 µM
Cn1c(=O)cc(OCC(=O)NCc2cccnc2)c2ccccc21 12.6 µM
Cc1nc2cnc(N(C)C)nc2n(Cc2ccc(F)cc2)c1=O 0.0251 µM
COc1ccc(C(=O)N2CCC[C@@]3(CCN(Cc4cc(C(F)(F)F)cc(C(F)(F)F)c4)C3)C2)cc1 3.16 µM
O=C(Nc1nnc(SCc2ccc(Cl)cc2Cl)s1)C1COc2ccccc2O1 (stereo not drawn) 4.47 µM
O=C(CSc1c[nH]c2ccccc12)N1CCOCC1 15.8 µM
COc1cc(CNCc2cccs2)cc(Br)c1OC 7.08 µM
CN(C)CCCN1c2ccccc2Sc2cnccc21 1.58 µM

AC50, inactive:
NS(=O)(=O)c1cccc2c1c([N+](=O)[O-])cc1[nH]c(=O)c(=O)[nH]c12
COC(=O)[C@@H]1C[C@H]1[C@@H](NC(C)=O)c1ccccc1
Cc1cn2c(-c3ccncc3)nnc2s1
